Screening data deposited in PubChem BioAssay by The Scripps Research Institute Molecular Screening Center.
Rows were chosen to be rich in hits. Some 2.3% of all compounds tested hit in one or more screens of this group.
CHO-K1 Ca ag = counter-screen for M1 agonists: effect in parental CHO-K1 cells; Fluo-8 calcium fluorescence; scaled to maximal ATP response, vehicle zero; activation, % at 3 µM; hit rate 0.48% among 360,000; in the data active = activation above about 15%;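 note: untransfected CHO-K1 host cells lacking M1 receptor as counterscreen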
M1 ag = human M1 muscarinic receptor agonists, primary screen, Fluo-8 calcium fluorescence, CHO-K1 cells, HTS | activation, % at 3 µM | Muscarinic acetylcholine receptor M1 (Homo sapiens), P11229 | hit rate 0.33% among 360,000 | AID 588814, 2011 | CHO-K1 hM1, agonist mode; 0% DMSO, 100% acetylcholine EC100;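 active = activation above the run's mean compound activation plus 3 SD, cut at about 16% in these data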;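 note: peak over basal fluorescence ratio within a 140 s kinetic read after compound addition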
Target sequence (P11229 whole entry, looked up): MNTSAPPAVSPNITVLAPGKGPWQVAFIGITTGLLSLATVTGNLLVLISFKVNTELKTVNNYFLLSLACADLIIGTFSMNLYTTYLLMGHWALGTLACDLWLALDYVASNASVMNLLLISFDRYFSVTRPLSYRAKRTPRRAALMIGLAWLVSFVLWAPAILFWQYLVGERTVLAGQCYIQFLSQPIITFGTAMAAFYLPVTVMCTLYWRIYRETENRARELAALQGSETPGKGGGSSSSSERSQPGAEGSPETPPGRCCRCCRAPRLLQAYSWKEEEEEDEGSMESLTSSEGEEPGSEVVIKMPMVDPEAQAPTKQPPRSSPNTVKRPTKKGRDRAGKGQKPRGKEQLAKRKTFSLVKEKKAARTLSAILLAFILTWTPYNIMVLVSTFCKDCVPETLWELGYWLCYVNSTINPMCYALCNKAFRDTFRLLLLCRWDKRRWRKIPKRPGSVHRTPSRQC
M1 antag = human M1 muscarinic receptor antagonists, primary screen, CHO-K1 cells, Fluo-8 calcium fluorescence, 1536-well; CHO-K1 hM1, ACh EC80 antagonist; Muscarinic acetylcholine receptor M1 (Homo sapiens), P11229; inhibition, % at 3 µM; AID 588852, 2011; hit rate 1.3% among 360,000;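 active = percent inhibition above its own plate's cutoff, namely the mean of that plate's compound wells plus 3 SD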;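 note: peak over basal fluorescence ratio during 140 s after agonist addition; 0% = ACh EC80 plus DMSO and 100% = DMSO alone without agonist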
CHO-K1 Ca antag = counter-screen for M1 antagonists: effect in parental CHO-K1 cells | ATP-induced calcium, Fluo-8 fluorescence | inhibition, % at 3 µM | hit rate 0.6% among 360,000 | AID 602250;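 active = inhibition above a per-plate cutoff, the plate's mean sample inhibition plus 3 SD, cut at about 24% in these data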;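 note: 0% = DMSO plus EC80 ATP and 100% = DMSO alone without ATP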
M1 PAM = human M1 muscarinic receptor positive allosteric modulators, primary screen, CHO-K1 cells, Fluo-8 calcium fluorescence, 1536-well. CHO-K1 hM1, ACh EC20; 0% = ACh EC20, 100% = maximal ACh. Muscarinic acetylcholine receptor M1 (Homo sapiens), P11229. activation, % at 3 µM. hit rate 0.088% among 360,000; in the data active = activation above about 19%, passing the limit was not always enough
M1 PAM parental = nonselective calcium activators in parental CHO-K1 cells, primary screen, counter-screen for M1 PAM project, cell-based, Fluo-8 calcium fluorescence, full deck, 1536-well; ATP EC20; 0% at ATP EC20, 100% at ATP max; activation, % at 3 µM; hit rate 0.02% among 360,000; AID 602247, 2012;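 active = activation above the run cutoff, the mean activation of all test compounds plus 3 SD, cut at about 40% in these data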;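 note: peak over basal fluorescence ratio in a 140 s read after ATP addition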
* marks the source's active call; other numbers are inactive results.

`CC1Cc2nc(SCC(=O)c3ccccc3)n(Cc3ccccc3)c(=O)c2S1` (centres undefined) gave CHO-K1 Ca ag 1, M1 ag -7, M1 antag 4, CHO-K1 Ca antag -4, M1 PAM -2 and M1 PAM parental 13.
CCOC(=O)c1oc2ccc(CNC3CCCCC3)c(Cl)c2c1C was read as CHO-K1 Ca ag 1, M1 ag -11, M1 antag 76*, CHO-K1 Ca antag -2, M1 PAM -36 and M1 PAM parental 0.
`O=C(CSc1n[nH]c(=O)n1C1CC1)Nc1ccccc1` gave CHO-K1 Ca ag 0, M1 ag -2, M1 antag -1, CHO-K1 Ca antag 6, M1 PAM 6 and M1 PAM parental 15.
Screening COc1ccccc1NC(=O)c1cc2c(=O)n(C)c3ccccc3c2n1C returned CHO-K1 Ca ag 3, M1 ag -6, M1 antag 93*, CHO-K1 Ca antag -12, M1 PAM -19 and M1 PAM parental -9.
`CC1(C(O)(C#CC[N+]2(C)CCCCC2)c2ccccc2)CCCC1` (centres undefined) gave CHO-K1 Ca ag 0, M1 ag -13, M1 antag 72*, CHO-K1 Ca antag 22, M1 PAM -32 and M1 PAM parental -15.
Screening O=C(/C=C/c1cccc(Cl)c1)N1CCC(Cc2ccccc2)CC1 returned CHO-K1 Ca ag 1, M1 ag -2, M1 antag 17, CHO-K1 Ca antag 25*, M1 PAM -10 and M1 PAM parental -12.
Screening O=C(NCCc1ccccc1)c1c[nH]c2c(F)cccc2c1=O returned CHO-K1 Ca ag 4, M1 ag -2, M1 antag -9, CHO-K1 Ca antag -4, M1 PAM 8 and M1 PAM parental -6.
Screening CC(=O)N1CCN(C(=S)NC(=O)c2ccc(S(=O)(=O)N3CCOCC3)cc2)CC1 returned CHO-K1 Ca ag 0, M1 ag -2, M1 antag -9, CHO-K1 Ca antag -11, M1 PAM -1 and M1 PAM parental 2.
`Cc1ccc(NC(=O)C(=O)NCCCN2CC(C(=O)O)CC2=O)cc1` (centres undefined) gave CHO-K1 Ca ag 0, M1 ag 0, M1 antag 7, CHO-K1 Ca antag -6, M1 PAM -6 and M1 PAM parental -5.
`Cc1cc(C(=O)Nc2c(F)cc(F)cc2Br)n(-c2ccccc2)n1` gave CHO-K1 Ca ag 0, M1 ag -4, M1 antag -5, CHO-K1 Ca antag -6, M1 PAM 5 and M1 PAM parental 21.
CN(C)c1ccc(C=C2SC(=S)N(Cc3ccco3)C2=O)cc1 was read as CHO-K1 Ca ag 12, M1 ag 20*, M1 antag 17, CHO-K1 Ca antag 12, M1 PAM -16 and M1 PAM parental -6.
CC(C)(C)NS(=O)(=O)c1cc(C(=O)Nc2sccc2C#N)ccc1Cl was read as CHO-K1 Ca ag 23*, M1 ag 0, M1 antag 12, CHO-K1 Ca antag 2, M1 PAM -5 and M1 PAM parental 3.
`CCOC(=O)c1c(NC(=O)CSc2n[nH]c(CNc3ccccc3)n2)sc(C)c1C` gave CHO-K1 Ca ag -1, M1 ag 1, M1 antag -12, CHO-K1 Ca antag -4, M1 PAM 18 and M1 PAM parental 22.
`CN1C(=O)c2cccc3c(S(N)(=O)=O)ccc1c23` gave CHO-K1 Ca ag 16*, M1 ag 4, M1 antag 0, CHO-K1 Ca antag 0, M1 PAM 6 and M1 PAM parental 13.
For COc1ccc(-c2nc3ccccc3c(=O)n2-c2c(C)n(C)n(-c3ccccc3)c2=O)cc1 the results were CHO-K1 Ca ag 0, M1 ag 0, M1 antag -12, CHO-K1 Ca antag 5, M1 PAM 9 and M1 PAM parental -22.
For CN(CC(CC(=O)Nc1nncs1)c1ccccc1)S(=O)(=O)c1ccc(Br)cc1 (centres undefined) the results were CHO-K1 Ca ag 1, M1 ag -2, M1 antag 3, CHO-K1 Ca antag 0, M1 PAM -3 and M1 PAM parental -7.
Screening CC(=O)c1ccc(OCc2cc(C(=O)N3CCC(c4ccncc4)CC3)no2)cc1 returned CHO-K1 Ca ag 15*, M1 ag 1, M1 antag 14, CHO-K1 Ca antag 19, M1 PAM -11 and M1 PAM parental -28.
O=[N+]([O-])c1cccc(-c2cc3cccc[n+]3cc2-c2cccc([N+](=O)[O-])c2)c1 was read as CHO-K1 Ca ag 0, M1 ag -10, M1 antag 1, CHO-K1 Ca antag -4, M1 PAM 5 and M1 PAM parental 14.
COc1ccc(Cc2nnc(NC(=O)Nc3ccc(C)cc3)s2)cc1OC was read as CHO-K1 Ca ag 0, M1 ag 0, M1 antag -10, CHO-K1 Ca antag 13, M1 PAM 10 and M1 PAM parental -12.
`COc1ccc(NS(=O)(=O)c2cc(NC(=O)[C@@H](NC(=O)c3ccccc3)C(C)C)ccc2C)cc1` gave CHO-K1 Ca ag 0, M1 ag -9, M1 antag 2, CHO-K1 Ca antag 2, M1 PAM 0 and M1 PAM parental 20.
Screening O=C(NC1CCCC1)C(c1ccccc1F)N(C(=O)Cc1cccs1)c1ccc2c(c1)OCCO2 (centres undefined) returned CHO-K1 Ca ag 24*, M1 ag -4, M1 antag 11, CHO-K1 Ca antag 3, M1 PAM -9 and M1 PAM parental 12.
CC(C)=N/N=C(/c1ccc([N+](=O)[O-])cc1)C12CN3CN(CN(C3)C1)C2 was read as CHO-K1 Ca ag 1, M1 ag 50*, M1 antag 20, CHO-K1 Ca antag -3, M1 PAM -26 and M1 PAM parental 20.
CC1CCN(CCCCOc2ccc(C(C)(C)C)cc2)CC1 was read as CHO-K1 Ca ag 9, M1 ag -6, M1 antag 60*, CHO-K1 Ca antag 1, M1 PAM -29 and M1 PAM parental -5.
`O=C(CSc1n[nH]c(=O)n1C1CC1)Nc1cc(Cl)ccc1Oc1ccccc1` gave CHO-K1 Ca ag 8, M1 ag 2, M1 antag 46*, CHO-K1 Ca antag 25*, M1 PAM -16 and M1 PAM parental 4.
`COc1cc2c(cc1OC)CN(c1nc(CN3CCOCC3)nc3sc4c(c13)CCCC4)CC2` gave CHO-K1 Ca ag 2, M1 ag -11, M1 antag 10, CHO-K1 Ca antag 1, M1 PAM -7 and M1 PAM parental -2.
